{
  "source": "PubChem BioAssay AID1026",
  "about": "(Columbia University Molecular Screening Center, 2008)",
  "molecular_target": "Bifunctional epoxide hydrolase 2 (Homo sapiens) (UniProt P34913)",
  "sequence (P34913 whole entry, looked up)": "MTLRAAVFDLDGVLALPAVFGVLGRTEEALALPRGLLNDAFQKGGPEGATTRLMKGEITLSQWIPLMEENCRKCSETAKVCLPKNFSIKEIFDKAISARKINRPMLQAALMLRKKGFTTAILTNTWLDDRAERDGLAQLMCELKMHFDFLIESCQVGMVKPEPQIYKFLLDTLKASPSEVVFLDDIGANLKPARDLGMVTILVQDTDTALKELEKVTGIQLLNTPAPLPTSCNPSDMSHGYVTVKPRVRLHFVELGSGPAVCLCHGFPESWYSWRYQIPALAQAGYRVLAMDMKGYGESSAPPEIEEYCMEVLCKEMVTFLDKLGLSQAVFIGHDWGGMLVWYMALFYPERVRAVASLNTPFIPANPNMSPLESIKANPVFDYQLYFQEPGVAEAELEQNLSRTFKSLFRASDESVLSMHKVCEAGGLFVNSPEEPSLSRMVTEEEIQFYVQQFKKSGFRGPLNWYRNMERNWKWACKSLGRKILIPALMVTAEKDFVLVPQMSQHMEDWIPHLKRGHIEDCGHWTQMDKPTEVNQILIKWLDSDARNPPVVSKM",
  "test": "sEH inhibitor concentration-response potency, dose response, biochemical, human sEH, fluorescence, Infinite200 (AID 1026)",
  "conditions": "recombinant human sEH, fluorogenic substrate, at 0.2 µM, active compounds read high",
  "note": "Unmarked numbers belong to inactive results. The rule behind the calls is not given here.",
  "data": [
    {"smiles": "CC(Cc1ccccc1)NC(=O)NC(C)Cc1ccccc1", "note": "(stereo unspecified)", "values": [
      {"measurement": "inhibition", "value": 71.6, "unit": "%"}
    ]}
  ]
}
